The campaign covered roughly 300,000 compounds. About 4,000 (1.3%) were called active. The full list was thinned out, with actives kept by preference. Values without a mark were called inactive.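 Rule for the calls: active = mean replicate score, as percent of positive control median, at least 50; inconclusive = mean below 50 but one replicate at or above 50; inactive = mean and every replicate below 50.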

93 compounds from PubChem BioAssay AID1662 (Broad Institute, 2009) can be followed below.

The assay is described as follows: S. pyogenes SKKanGAS growth inhibitors in kanamycin, primary screen, streptokinase expression inhibitor project, SKKanGAS strain, BacTiter-Glo luminescence (AID 1662).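 Note: strain carries kanamycin resistance gene driven by streptokinase promoter and grows in 40 µg/ml kanamycin; loss of luminescence reflects streptokinase promoter inhibition or plain growth inhibition; 0% = median of DMSO wells and 100% = positive control at its reference dose.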 The conditions noted are these: 6 h, at 7.5 µM, active compounds read high.
As usually defined, the inhibition is the change of the read-out against control, counted positive when it falls. Consider `O=C(OCc1ccc(Br)cc1)c1cccc(-c2nnc(-c3ccccc3)o2)c1`, for which the inhibition was 7.23%. For `CCn1c(SCC(=O)Nc2ccc(S(=O)(=O)Nc3onc(C)c3C)cc2)nnc1-c1ccccc1`, the inhibition is -0.983%. Turning to `Nc1nonc1-n1nnc(C(=O)N/N=C/c2ccccc2O)c1CN1CCCC1`, the inhibition was -2.71%. With `COc1ccc(-c2cn(-c3ccc(OC)cc3)c(=S)[nH]2)cc1`, the inhibition was -13.9%.

On to `COC(=O)C1[C@H]2SC(C)(C)C(C(=O)OC)N2C(=O)N1Cc1nc2ccccc2s1` (stereo partly drawn), for which the inhibition was 6.63%.

As to `Brc1ccccc1C1Nc2cccc3cccc(c23)N1`, the inhibition was 56.8% (active). Regarding `CCOC(=O)c1cnc(-c2ccccc2)nc1Oc1ccc(C)cc1`, the inhibition was 20.4%. Turning to `N#Cc1c(-c2ccccc2)nc(SCc2ccc([N+](=O)[O-])cc2)[nH]c1=O`, the inhibition was 15.1%.

With `O=C(NNC(=S)NC(=O)c1cn(-c2ccccc2)nc1-c1ccccc1)c1ccncc1`, the inhibition is 99.7% (active). With `COc1cccc(CN(C)CC2CCCN(CCc3ccc(Cl)cc3)C2)c1OC` (stereo not drawn), the inhibition was -0.785%. On to `CC1(C(=O)NNC(=S)NCC2CCCO2)CC1(Cl)Cl` (stereo not drawn), for which the inhibition is 2.55%.

With `C/C(=N\NC(=O)c1ccc(C)cc1)C1C(=O)c2ccccc2C1=O`, the inhibition was 52.3% (active). As to `Cn1c(SCC(=O)Nc2ccc(Cl)cc2)nc(O)cc1=O`, the inhibition was 112% (active). As to `NNC(=O)c1ccc(COCC(F)(F)C(F)F)cc1`, the inhibition is -2.77%.

Take `CN(C)CCNC(=O)c1[nH]nc2c1CCc1ccccc1-2`: the inhibition was -5.17%. On to `Cc1cc(C(=O)OCC(=O)NCc2ccco2)c(C)n1-c1ccccc1`, for which the inhibition is 2.24%. With `O=[N+]([O-])c1cc(S(=O)(=O)Nc2cccc(Cl)c2)ccc1N=Nc1c(O)[nH]c2ccccc12` the figure was 59.8% (active); with `O=C1c2ccccc2-c2ncnc3c(N4CCOCC4)cc(N4CCOCC4)c1c23`, 13.7%; with `O=C(CCNC(=O)c1ccc(Br)cc1)NCCCc1ccccc1`, -14.7%. With `CC(=O)NC(Cc1c[nH]c2ccccc12)C(=O)O` (stereo not drawn), the inhibition is 4.27%.

As for `CCn1ccnc1CNC(=O)CC1C(=O)NCCN1CCCc1ccccc1` (stereo not drawn), the inhibition is -0.266%. With `Cc1cc(C(=O)N2CCC(C(=O)O)CC2)c(C(F)(F)F)o1` the figure was -3.49%; with `O=C(CN(c1cccc(Cl)c1)S(=O)(=O)c1ccccc1)NN=C1CCCC1`, 6.57%; with `COCC1CCN(C(=O)CCc2nnc(C3(c4ccc(Cl)cc4)CCC3)o2)C1` (stereo not drawn), 49.5% (active). `Nc1nc(NC(=O)/C=C/c2ccc(F)cc2)nn1-c1ccccc1`: the inhibition was 76.1% (active).

For `CC(C)c1nc2cc(C(=O)NC(C)c3cnn(C)c3)ccc2o1` (stereo not drawn), the inhibition is -0.746%. As for `O=C(NCCN1CCOCC1)c1cc(-c2cccs2)nc2ccccc12`, the inhibition was -10.4%.

`O=C(NCC(=O)N1CCN(c2ccccc2O)CC1)c1ccc2ccccc2c1`: the inhibition was 11.7%. In the case of `CC(=O)Nc1ccc(-c2csc(NC(=O)Nc3ccccc3)n2)cc1`, the inhibition is 0.751%.

Consider `CC(C)CC[n+]1ccn(C2=C([O-])c3ccccc3C(=O)/C2=N\S(=O)(=O)c2ccccc2)c1`, for which the inhibition was 62.6% (active).

Take `Cc1cccc(NC(=S)Nc2ccc(Cl)c(Cl)c2)c1`: the inhibition is 82% (active). Consider `COCCCNC(=O)C1CC(=O)N(CCc2ccc(F)cc2)C1` (stereo not drawn), for which the inhibition was 1.79%. With `O=c1cc(C(F)(F)F)[nH]c(=O)n1C1CCCCC1` the figure was 11.3%. `CC(=O)N(CN1C(=O)C2C3C=CC(C3)C2C1=O)c1cccc(Cl)c1` (stereo not drawn): the inhibition is -0.219%.

Take `CC(C)(C)NC(=O)CN(C(=O)c1ccc(Cl)nc1)c1cccc2ccccc12`: the inhibition was -17.5%. With `C/C(=N\NC(=S)NC(C)C)c1ccc(C(C)(C)C)cc1` the figure was 15.9%.

Turning to `CCOc1ccc(-c2n[nH]c(C)c2-c2ccccn2)c(O)c1`, the inhibition was -4.57%. For `COC(=O)c1ccc([C@@H](O)[C@H](C)C(=O)CC(=O)OC(C)(C)C)cc1`, the inhibition was -0.38%. As for `COc1c(O)cc2oc(-c3ccc(O)c(O)c3)cc(=O)c2c1O`, the inhibition was 3.54%. With `CC1CCN(c2ccc(-c3ccc(NC(=O)c4ccco4)cc3)nn2)CC1` the figure was 70% (active); with `Cc1cccc(-n2c(SCC(N)=O)nc3c(c2=O)C2(CCCCC2)Cc2ccccc2-3)c1`, 13.1%; with `COC(=O)N/N=C/c1c[n+]([O-])c2ccccc2[n+]1[O-]`, 50.6% (active). In the case of `Cc1cc(C)c2c(=O)[nH]c(SCC(=O)Nc3ccc(Br)cc3)nc2n1` it was 30%; in that of `Cn1nnc(NC(=S)NC(=O)c2ccccc2)n1`, -0.537%.

Turning to `COC(=O)C1=C(C)NC(=O)CC1c1ccccc1OC` (stereo not drawn), the inhibition is 4.98%. For the compound `O=C(Cc1ccc(S(=O)(=O)N2CCOCC2)s1)NCCOc1ccccc1F`, the inhibition is 2.98%. As for `CC(C)CCC(C)NC(=O)c1ccc2nccnc2c1` (stereo not drawn), the inhibition is -6.24%.

On to `CCNc1nc(NC(C)C)nc(N2CC(=O)N(CC(=O)OCC)C2=N)n1`, for which the inhibition was 0.266%. On to `CCOc1cc(N2CCOCC2)c(OCC)cc1NC(=O)C1=NN(c2cccc(C)c2)C(=O)CC1`, for which the inhibition is 54% (active). Turning to `O=S(=O)(NC1CCCCC1N1CCCCC1)c1ccc(Cl)cc1` (stereo not drawn), the inhibition is 1.78%. In the case of `O=C(NC(=S)Nc1ccc(NC(=O)c2cccs2)cc1)c1ccc([N+](=O)[O-])cc1` it was 6.3%; in that of `Cc1nc(NNC(=O)c2ccccc2)cc(-c2ccccc2)n1`, -2.12%; in that of `COc1ccc(CC(=O)N/N=C/c2cc([N+](=O)[O-])cc(Br)c2O)cc1`, 61.6% (active).

For `C/C(=N\Nc1cccc(C(=O)O)c1)c1ccc2c(c1)Nc1ccccc1S2`, the inhibition was 0.801%. In the case of `COc1ccc(C(=O)NNC(=S)NC(=O)c2ccccc2)cc1`, the inhibition is 91.7% (active).

Consider `CN(CCc1ccccn1)C(=O)c1ccc(OC2CCN(Cc3ccccn3)CC2)cc1`, for which the inhibition was 15.2%. `CC1=CC=CN2C1=NC(=O)CC2(C)C(=O)N(CC(=O)NC1CCCC1)c1ccccc1C` (stereo not drawn): the inhibition was 1.46%.

Turning to `CN(CCc1ccccn1)S(=O)(=O)c1ccc2c3c(cccc13)C(=O)N2`, the inhibition is -0.86%. With `Cc1ccc(C(C)C)cc1OCC(=O)Nc1ccccc1N1CCCC1`, the inhibition was 69.7% (active). In the case of `Cc1nn(-c2ccccc2)c2sc(C(=O)N(Cc3ccco3)C(C)C(=O)NC(C)(C)C)cc12` (stereo not drawn) it was 6.98%. As to `O=C(Nc1ccc2oc(-c3ccccc3F)nc2c1)c1ccco1`, the inhibition is -5.59%. With `COCC1CCCN(C(=O)c2ccc3oc(C(C)C)nc3c2)C1` (stereo not drawn) the figure was -3.17%. As for `CCN1CC(CN(C)Cc2nc(-c3ccc(Cl)cc3)no2)CC1=O` (stereo not drawn), the inhibition was 1.31%. `Cc1cc(C)cc(C(=O)NC2C(=O)N3C(C(=O)O)=C(CSc4nnc(C)s4)CSC23)c1` (stereo not drawn): the inhibition is 96.4% (active).

For `Cc1ccccc1NC(=O)C1CCCN(C(=O)NCc2ccccc2)C1` (stereo not drawn), the inhibition was -1.35%.

On to `CCc1c(C)c2ccc(OC3CCCCC3=O)cc2oc1=O` (stereo not drawn), for which the inhibition was -6.62%.

For the compound `COc1ccc(C(CNC(=O)c2cccc(NS(=O)(=O)c3ccc(C)c(F)c3)c2)N2CCCC2)cc1` (stereo not drawn), the inhibition was -16%. For the compound `Cc1cc(N/N=C\c2ccc(Br)cc2)nc(-n2nc(C)cc2C)n1`, the inhibition is 102% (active). `CCCCN=C1C([N+](=O)[O-])=CC=C2C1=NC1(CCCCC1)N2O`: the inhibition was 2.56%. In the case of `NS(=O)(=O)c1ccc(CCNC(=O)CN2C(=O)c3ccccc3S2(=O)=O)cc1` it was -2.59%; in that of `CCc1nnc(NC(=O)C2CC(=O)N(c3ccc4c(c3)OCCO4)C2)s1` (stereo not drawn), -3.71%; in that of `Cc1cccc(NC(=S)Nc2ccc3cn[nH]c3c2)c1`, 2.46%.

Consider `COc1ccc2[nH]c(=O)c(CNc3ccc(C)c(C)c3)cc2c1`, for which the inhibition was 26.7%.

On to `CSc1nc2ccccc2c(=O)n1Cc1ccc(F)cc1`, for which the inhibition was 18.7%.

For `CCCN(CC(=O)Nc1ccccc1OC)C(=O)CCC(=O)c1ccc(F)cc1`, the inhibition was -6.42%. With `O=C(O)CC(Cn1cnnn1)c1ccccc1` (stereo not drawn), the inhibition is -1.95%. In the case of `NC1=NC(=O)C(Cc2cccc(Cl)c2Cl)S1` (stereo not drawn) it was -7.45%; in that of `Cc1ccc(C2(c3ccc(C)cc3)NC(=O)N(Cc3c(C)noc3C)C2=O)cc1`, 4.44%.

`COc1cc(/C=N/Nc2nn3cnnc3c3ccccc23)cc(OC)c1OC`: the inhibition was -2.2%. As to `O=C(Cc1ccc(S(=O)(=O)N2CCOCC2)s1)N1CCN(c2ccc(C(F)(F)F)cc2[N+](=O)[O-])CC1`, the inhibition is 3.49%. For the compound `CCOc1ccc2[nH]c(=O)c(CN(CCCO)S(=O)(=O)c3ccc(F)cc3)cc2c1`, the inhibition is 0.803%. In the case of `CC(C)(C)c1cc2cccnc2n1Cc1cccc(F)c1` it was -3.63%; in that of `CN1CCN(C(=O)CCc2nc(-c3ccc(Cl)cc3)no2)CC1`, -5.8%; in that of `O=C(N/N=C/c1cc(Br)c(O)c([N+](=O)[O-])c1)C(O)(c1ccccc1)c1ccccc1`, 4.7%. Turning to `Cc1ccsc1C(=O)OCC(=O)c1cc2ccccc2o1`, the inhibition is 49.9% (active). On to `CC1CN(C(=S)Nc2ccccc2F)CC(C)O1` (stereo not drawn), for which the inhibition is -2.73%.

Regarding `COc1ccccc1-c1nc(SC)n[nH]1`, the inhibition is -1.68%. With `Cc1ccc2nnn(Cc3cccc(C(C)(C)C)c3O)c2c1` the figure was 11.4%; with `CCCCC(NS(=O)(=O)c1ccc(C)cc1)C(=O)Oc1ccc2c3c(c(=O)oc2c1)CCC3` (stereo not drawn), 8.5%; with `Cc1ccc(S(=O)(=O)c2ccc(Cl)cc2)cc1S(=O)(=O)NC(C(=O)O)C(C)C` (stereo not drawn), 0.0508%.

As to `Cc1ccc(S(=O)(=O)c2c(COC(=O)c3cccc(Cl)c3)c(-c3ccccc3)nn2C)cc1`, the inhibition was -28.6%. In the case of `N#Cc1ccc(OCc2nnc(-c3ccc([N+](=O)[O-])cc3)o2)cc1` it was 4.26%. In the case of `COc1c(N2CCN(C(=S)Nc3ccccc3F)C(C)C2)c(F)cc2c(=O)c(C(=O)O)cn(C3CC3)c12` (stereo not drawn) it was 104% (active).
